High-throughput results: PubChem BioAssay, The Scripps Research Institute Molecular Screening Center
Only some compounds are listed: those with a hit (about 2% of all), similar ones and a draw of the others.
Fam108B counter = blocks mouse Fam108B hydrolase in RBBP9 counter-screen; 300,000 tested, 0.33% active; recombinant Fam108B, FP-Rh probe fluorescence polarization; inhibition, % at 9.51 µM;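 active = inhibition above the screen mean inhibition plus 3 SD, computed separately per campaign, cut at about 18% in these data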;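 also: inhibitors lower polarization as less probe binds the enzyme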
LYPLA2 counter = blocks human lysophospholipase 2, a PME1 counter-screen; AID 2177; inhibition, % at 5.9 µM; recombinant LYPLA2, FP-Rh probe fluorescence polarization; O95372; 320,000 tested, 0.38% active;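 active = inhibition above the screen-wide mean plus 3 SD, limit set per campaign, cut at about 26% in these data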;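 also: 0% = LYPLA2 with DMSO and 100% = wells lacking LYPLA2 enzyme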
PREPL inhibitor = inhibitors of human prolyl oligopeptidase-like enzyme PREPL | AID 2751 | inhibition, % at 5.96 µM | 320,000 tested, 0.68% active | Q4J6C6 | recombinant PREPL, fluorescence polarization activity-based probe;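 also: 0% = enzyme with DMSO and 100% = wells lacking enzyme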
GSTO1 inh = counter-screen for RBBP9 inhibitors: inhibitors of human GSTO1 | P78417 | recombinant GSTO1, activity-based probe fluorescence polarization | inhibition, % at 5.96 µM | 300,000 tested, 1.1% active | AID 1974;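 active = inhibition above the campaign mean inhibition plus 3 SD, cut at about 35% in these data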;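 also: 0% = GSTO1-1 with DMSO and 100% = wells lacking GSTO1-1 enzyme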
PME-1 inh = PME-1 (human) inhibition | Q9Y570 | 320,000 tested, 0.53% active | inhibition, % at 5.9 µM | recombinant PME-1, FP-Rh probe fluorescence polarization;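 active = inhibition above the campaign mean of all compounds plus 3 SD, cut at about 26% in these data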;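 also: competitive labeling of PME-1 active site by serine hydrolase directed probe; 0% = PME-1 with DMSO and 100% = wells lacking PME-1 enzyme; inhibitors block probe labeling so polarization falls and inhibition rises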
Target sequence (Q9Y570 whole entry, looked up): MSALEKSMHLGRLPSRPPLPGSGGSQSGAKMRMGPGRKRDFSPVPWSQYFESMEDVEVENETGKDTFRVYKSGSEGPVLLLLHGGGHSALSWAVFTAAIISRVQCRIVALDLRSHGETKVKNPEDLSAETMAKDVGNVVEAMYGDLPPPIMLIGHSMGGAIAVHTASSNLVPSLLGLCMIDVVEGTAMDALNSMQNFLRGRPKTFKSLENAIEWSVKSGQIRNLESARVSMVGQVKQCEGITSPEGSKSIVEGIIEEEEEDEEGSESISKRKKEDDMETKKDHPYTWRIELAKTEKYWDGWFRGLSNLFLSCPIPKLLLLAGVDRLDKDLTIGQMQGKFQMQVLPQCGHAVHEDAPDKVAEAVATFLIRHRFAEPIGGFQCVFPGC
LYPLA1 inh = counter-screen for PME1 inhibitors: inhibitors of human LYPLA1 | inhibition, % at 5.9 µM | 320,000 tested, 0.16% active | recombinant LYPLA1, FP-Rh probe fluorescence polarization | AID 2174;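 active = inhibition above the mean of all tested compounds plus 3 SD, set per campaign, cut at about 14% in these data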;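 also: inhibitors block serine hydrolase probe labeling of LYPLA1 so polarization falls; 0% = enzyme with DMSO and 100% = wells lacking LYPLA1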
PREPL inh cf = human PREPL inhibition, confirmation | shares compounds with PREPL inhibitor | recombinant PREPL, fluorescence polarization activity probe | inhibition, % at 5.96 µM | 2,000 tested, 67% active | AID 2803;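 also: 0% = protein with DMSO and 100% = wells lacking protein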
* hit, by the source's call; · = no result given. Rule as the data show it, unless noted: active = inhibition above about 43%; inactive = the rest.

SMILES	Fam108B counter	LYPLA2 counter	PREPL inhibitor	GSTO1 inh	PME-1 inh	LYPLA1 inh	PREPL inh cf
COc1cccc2cc(C(=O)C3=C(O)C(=O)N(CCN4CCOCC4)C3c3ccc(C(C)(C)C)cc3)oc12 (centres undefined)	-3.3	-5.0	52.9*	18.9	-12.4	-5.5	56.4*
CN(C)CCc1cc2c(c3c1ccc1ccccc13)OCO2	4.5	3.1	67.8*	6.2	4.2	0.8	59.1*
Oc1ccccc1N1CCN(c2ccc3ccccc3n2)CC1	-1.8	2.7	54.2*	2.2	3.6	-0.9	42.5
CCN1C(=O)c2ccccc2S(=O)c2ccc(C(=O)NCCN(CC(C)C)CC(C)C)cc21 (centres undefined)	-1.7	6.7	5.5	-2.5	0.1	4.4	·
NCCCC[C@@H]1NC(=O)c2cc([N+](=O)[O-])cc(I)c2SC[C@@H](C(N)=O)NC(=O)[C@H](Cc2ccc(O)cc2)NC1=O	2.3	-22.4	54.4*	1.3	-11.8	-2.1	48.6*
NCCCC[C@@H]1NC(=O)[C@H](CCC(=O)O)NC(=O)c2cc([N+](=O)[O-])cc(I)c2SC[C@@H](C(=O)NCC(N)=O)NC1=O	3.1	1.0	7.5	31.2	-3.9	0.5	·
CSc1ccc(CCNS(=O)(=O)c2c(C)[nH]c(C)c2C(=O)N2CCCCC2)cc1	3.7	-4.0	0.2	-6.6	-0.2	-4.0	·
COc1ccc(NS(=O)(=O)c2ccc(N3CCCC3)c(NC(=S)Nc3cccc(S(=O)(=O)N(C)C)c3)c2)cc1	11.5	-4.9	4.7	0.8	5.4	-9.8	·
CCOC(=O)C1C(=O)NC(N2CCc3ccccc32)=NC1c1ccccc1 (centres undefined)	-1.2	10.3	43.7*	5.4	-2.3	1.1	6.8
Cc1cccc(C)c1NC(=O)N1CCC(C(=O)c2ccc(F)cc2)CC1	0.1	0.2	1.4	-4.9	4.2	1.1	·
NS(=O)(=O)c1ccc(N=Nc2c(=O)[nH]n3c(=O)c4c([nH]c23)CCCC4)cc1	6.6	-6.1	7.1	-3.1	6.8	-0.5	·
O=C(O)CC1S/C(=N/N=C/C=C/c2ccccc2[N+](=O)[O-])NC1=O (centres undefined)	0.9	2.0	10.0	-2.4	-0.5	-2.4	·
O=C1c2ccccc2C(=O)c2c(O)c(O)cc(O)c21	·	·	18.6	·	·	·	·
O=C(C1CCN(c2ncnc3c2nc2n3CCCCC2)CC1)N1CCN(c2ccccc2F)CC1	-0.8	2.2	44.4*	-5.6	-6.6	-0.4	42.9
Cc1cccc(C(=O)N/N=C/c2ccc[nH]2)c1	0.3	3.4	1.4	6.4	1.6	0.2	·
COc1ccc(C2CC(C)(c3ccc(OC)cc3)Nc3ccccc3N2)cc1 (centres undefined)	3.2	-7.2	45.0*	-1.2	5.9	-2.4	39.2
Cc1cc(C(=O)Nc2cccc(C)c2C)c2ccccc2n1	3.3	7.7	-2.3	3.1	0.1	-0.8	·
COc1cc(/C=C2\C(=N)N3N=C(S(C)(=O)=O)SC3=NC2=O)ccc1OC(=O)c1cccs1	-3.4	12.2	76.3*	6.3	-11.1	-1.1	87.5*
CCCCCNc1nc(N2CCCC2)c2c(c1C#N)CCN(C)C2	3.6	0.7	54.6*	-1.2	5.6	-0.6	56.8*
N#Cc1ccc(CSc2nnc(-c3cccnc3)n2-c2ccccc2)cc1	1.3	2.6	46.0*	6.5	3.3	1.4	41.2
Cc1c(C(=O)N2CCN(c3ccccn3)CC2)sc2ncnc(N3CCN(c4ccccc4)CC3)c12	-1.6	3.9	43.7*	-4.0	2.3	2.4	28.5
N#CCCn1cc(C(=O)N2CCOCC2)c(-c2ccc3c(c2)OCCO3)n1	-5.0	-0.1	-1.6	1.3	-5.6	0.4	·
CN1c2ccsc2/C(=N/Nc2ccc(F)cc2)CS1(=O)=O	3.4	4.3	57.2*	13.1	12.8	-1.1	34.2
Cc1ccccc1NC(=O)CSCc1cc(=O)n2ccsc2n1	-3.6	-1.2	0.1	-3.8	-0.5	-4.3	·
Clc1ccc2c(N/N=C/c3ccccc3Br)ccnc2c1	-20.6	-0.5	4.5	1.6	-0.5	-3.2	·
OCC1CCCCN1CCNCc1cn[nH]c1-c1cccc2ccccc12 (centres undefined)	0.3	0.7	43.8*	-3.0	2.5	1.8	42.7
